# Screens as filed in PubChem.
# HEK cytotox: cytotoxic compounds in HEK 293 cells. HEK 293 viability, ATP luminescence (CellTiter-Glo), 48-72 h. Potency, µM (series often up to 115 µM), inactives show top-dose activity change, negative = cytotoxicity, hits mostly inhibitors. hit rate 6.6% among 94,000; further: nearly all actives have a fitted effect of over 60% in size
#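 250 HEK 293 cells/well; compound by pintool; incubated 48 or 72 hr at 37 degree Celsius; CellTiter-Glo added, 10 min RT, luminescence imaged.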
# NPR1 antag: blocks ANP-stimulated signaling of human Npr1 receptor; Potency, µM (titrated, usually from 46.3 µM), inactives show top-dose activity change, negative = inhibition, usual class: inhibitors; P16066; HEK293 hNpr1 GloSensor cGMP, ANP-stimulated luminescence; hit rate 1.6% among 76,000; calls by dose curve; further: nearly all actives have a fitted effect of over 60% in size
#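 HEK293 cells stably expressing human Npr1 and cGMP GloSensor pGS-40F, loaded 2 h with 2% GloSensor reagent, given compound 30 min at room temperature. Luminescence read before and 20 min after 0.1 nM hNppA.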
# GPT2 inhibitor: GPT2 alanine aminotransferase inhibition; Potency, µM (series often up to 57.7 µM), inactives show at the highest dose activity change, negative = inhibition, hits mostly inhibitors; Recombinant GPT2, coupled pyruvate oxidase/HRP Amplex Red fluorescence; hit rate 0.25% among 100,000; Q8TD30; further: nearly all actives have a fitted effect of over 60% in size
#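 Fluorescence of coupled pyruvate oxidase/HRP/Amplex Red system (50uM Amplex, 30 min, dark) reports pyruvate formed by GPT2. Enzyme reaction: 10ng/uL GPT2, 2mM L-alanine, 250uM a-KG, 30 min room temperature, pH 7.5; 50uM AOA control.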
# 3T3 cytotox: NIH 3T3 cell cytotoxicity. NIH 3T3 viability, CellTiter-Glo ATP luminescence, 48-72 h. Potency, µM (doses to about 96.7 µM), for the others: at the highest dose activity change, negative = cytotoxicity, most hits filed as inhibitors. hit rate 4.3% among 94,000. AID 1345082; further: nearly all actives have a fitted effect of over 55% in size
#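 Cytotoxicity is measured as loss of cellular ATP: NIH 3T3 cells (400/well) are exposed to compound for 48 or 72 hr at 37 °C, then CellTiter-Glo luminescence is imaged after 10 min at room temperature.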
# Luciferase inh: blocks purified firefly luciferase enzyme activity. P08659. purified P. pyralis luciferase, luminescence, biochemical. Potency, µM (top dose mostly 115 µM), hits mostly inhibitors. hit rate 2.5% among 76,000. AID 1347043; further: nearly all actives have a fitted effect of over 65% in size
# Target sequence (P08659 whole entry, looked up): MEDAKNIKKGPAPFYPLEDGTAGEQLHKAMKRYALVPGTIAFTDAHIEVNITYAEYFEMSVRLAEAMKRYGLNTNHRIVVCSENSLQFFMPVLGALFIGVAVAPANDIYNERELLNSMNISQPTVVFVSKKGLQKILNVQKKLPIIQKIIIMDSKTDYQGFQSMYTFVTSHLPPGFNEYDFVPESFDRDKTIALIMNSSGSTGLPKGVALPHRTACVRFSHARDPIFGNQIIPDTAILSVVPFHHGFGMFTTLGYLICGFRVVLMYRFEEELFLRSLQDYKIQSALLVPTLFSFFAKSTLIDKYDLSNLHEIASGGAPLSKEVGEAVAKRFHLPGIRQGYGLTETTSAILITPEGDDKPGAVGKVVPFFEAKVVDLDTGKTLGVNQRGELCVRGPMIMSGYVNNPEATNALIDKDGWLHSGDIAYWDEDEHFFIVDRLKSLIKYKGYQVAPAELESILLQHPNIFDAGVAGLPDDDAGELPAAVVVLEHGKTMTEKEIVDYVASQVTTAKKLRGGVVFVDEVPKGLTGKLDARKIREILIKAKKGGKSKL
#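 FLuc 10nM, D-luciferin 10uM, ATP 10uM, Mg acetate 10mM, Tris acetate pH 7.5, Tween/BSA; cpd qHTS; enzyme added last; CCD luminescence.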
# Numbers without * were called inactive; i = inactive; u = inconclusive; x = no result given; [ ] = dose if it differs, or a comment. This is a sample that favours compounds with a hit; in the whole collection about 10% have one here. Unless noted, the call rests on the fitted dose curve; in most records, active means well fitted curve in the direction sought with a large enough effect; inconclusive means small, poorly fitted or top-dose-only effect, or another doubt; inactive means no such curve, though single readings can be large; an effect the other way counts as inactive or inconclusive. On the % scale 0 is the no-effect control and ±100 the full control effect; potency means the concentration at half of the fitted maximal effect.
SMILES,HEK cytotox,NPR1 antag,GPT2 inhibitor,3T3 cytotox,Luciferase inh
COc1ccc(OC)c(CN2CCNc3cc(-c4ccccc4)ncc3C2)c1,112µM*,-6.2%[70.6 µM],i,u,39.8µM*
COc1ccc2cc1Nc1ccc(cc1)C[C@H](NC(=O)Cc1cccc(Cl)c1)C(=O)N(C)[C@H](C(=O)NCCC(C)C)C2,u,-0.6%,i,25.1µM*,i
Cc1cnc(C2CCC2)n1CC1CCN(C(=O)COCc2ccccc2)C1 (stereo not given),-15.7%,x,-5.9%,-23.1%,x
CC(=O)Nc1ccc(CNC[C@H]2Cn3c(-c4ccc(F)cc4)cnc3CO2)cc1,u,-29.0%[70.6 µM],4.4%[88.5 µM],u,i
CN(Cc1ccccc1)C(=O)C[C@@H]1CCNC[C@@H]1Cc1cc(-c2ccc(F)cc2)on1,35.5µM*,-22.6%[70.6 µM],i,31.6µM*,i
COc1cccc(-c2ccccc2NC(=O)C2CCN(CC=C(C)C)CC2)c1,u,4.4%,-16.5%,20µM*,i
CN(C)c1ccc(CN2CCC3(COc4ccccc4C(=O)N3)C2)cc1 (stereo not given),u,-2.9%,i,u,i
Cc1ccc(NC(=O)O[C@@H]2CO[C@H]3[C@@H]2OC[C@@H]3Nc2nccc(-c3ccccc3)n2)cc1,u,u,-3.1%[88.5 µM],-22.1%[174 µM],u
Nc1nc(COC(=O)c2ccc([N+](=O)[O-])cc2)nc(Nc2ccccc2)n1,x,x,3.4%,x,x
COc1ccc(OC)c(NC(=O)C2CC(=O)N(c3n[nH]c4cccc(F)c34)C2)c1 (stereo not given),u,0.7%,-1.8%,i,i
COc1ccc(-c2nnc3ccc(N4CCc5ccccc5C4)nn23)nc1,56.2µM*,-3.9%[70.6 µM],-6.3%[88.5 µM],u,i
Cc1c(CN2CCN(C(=O)C(C)O)CC2)sc2c(N3CCOCC3)nc(-c3cnc(N)nc3)nc12 (stereo not given),x,x,0.1%,x,x
CCCC(=O)NC1CCN(c2cnn(CC3CC3)c(=O)c2)CC1,-3.9%,6.2%,i,-9.0%,i
O=C(NC1CCN(c2ccc3nnc(-c4ccccc4)n3n2)CC1)c1ccc(Cl)nc1,-20.9%,x,x,-32.1%,x
COc1ccc(-c2cn3c(n2)CO[C@@H](CNS(C)(=O)=O)C3)cc1,-4.7%[172 µM],-0.8%[70.6 µM],-0.4%[88.5 µM],-3.7%[138 µM],56.2µM*
COc1ccc(-c2cc(C[C@@H]3CC[C@@H]4OC(=O)NC[C@H]4O3)no2)cc1,100µM*,3.5%[70.6 µM],4.4%[88.5 µM],u,u
COc1ccccc1CN1Cc2cc(NC(=O)Cc3ccc(F)cc3)ccc2OC(C)C1=O (stereo not given),u,-15.1%,i,u,i
Cc1nn2c(c1-c1cccc3cn[nH]c13)N(C(=O)c1cccc(Cl)c1)CCC2,50.1µM*,-1.2%[70.6 µM],i,u,i
O=[S+]1([O-])NC2(CCN(Cc3ccccc3C(F)(F)F)C2)CNc2ccccc21 (stereo not given),39.8µM*,-3.1%,u,u,i
CCC1Oc2ccc(NC(=O)c3ccc([N+](=O)[O-])cc3)cc2CN(C(C)CC)C1=O (stereo not given),22.4µM*,-22.0%,-14.9%,u,i
Cc1cccc(-c2cccc(CN3CCCC(C(=O)NC4CC4)C3)c2)c1 (stereo not given),u,x,-2.0%[88.5 µM],u,x
CC(=O)N1CCCN(CC[C@H]2CN(C(=O)c3ccc(C(F)(F)F)cc3)CC[C@H]2CC(=O)O)CC1,1.5%,3.8%,-3.8%,3.9%,i
CCn1cc(S(=O)(=O)N2C[C@@H](CO)[C@H](C(=O)N(C)C)C2)cn1,1.5%,x,i,-6.6%,x
Cc1cccc(-c2cccc(CN3CCC(NC(=O)NC(C)C)CC3)c2)c1,u,x,i,u,x
CCC(C)NC(=O)c1cc(-c2cccc(F)c2)nc2c1cnn2C (stereo not given),89.1µM*,x,x,u,x
O=C(c1ccccc1F)N1CC(Oc2ccc(-c3nc(-c4ccccc4)no3)cc2)C1,28.2µM*,7.08µM*,-11.7%,44.7µM*,u
CCc1nncn1C1CCN(S(=O)(=O)c2c(C)noc2C)C1 (stereo not given),2.5%,-3.1%,2.4%,0.2%,i
COCCCNC(=O)[C@@H]1Cc2cn(Cc3nccn3C)c3cccc(c23)[C@H](CC(C)C)N1,u,-2.6%[70.6 µM],u,-40.7%[174 µM],i
